A selection: hits, their analogues and other compounds. The true share with any hit is near 6%.
D3 ag: D3 dopamine receptor (human) agonism; P35462; D3R DiscoveRx beta-arrestin cells, luminescence, 90 min; max activation, %; 410,000 compounds, 0.58% hits; AID 652048; in the data active = max activation above about 30%
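Agonist-mode cell screen: cells plated at 1500/well and incubated overnight at 37 °C, then exposed to library compounds for 90 min at 37 °C. Detection reagent was added for 30–60 min at room temperature, and luminescence was read.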
D3 antag: blocks the human D3 dopamine receptor; P35462; AID 652054; D3R cells, DiscoveRx beta-arrestin luminescence, antagonist mode; hits give low values; 360,000 compounds, 2.5% hits; max response, negative = inhibition, %; in the data active = max response below about -50%; inconclusive = no clear call, values can overlap the other calls
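Cells expressing the human receptor were seeded at 1500 cells/well, incubated overnight at 37 degrees C in 5% CO2, then exposed to library compounds with dopamine controls for 90 minutes at 37 degrees C before luminescent detection.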
D1 antag: blocks dopamine activation of the human D1 receptor; HEK293 TREx D1 cells, calcium flux, dopamine EC80; hits give low values; activity change, negative = inhibition, % at 10 µM; AID 504652; P21728; 360,000 compounds, 3.2% hits; in the data active = activity change below about -30%
Target sequence (P21728 whole entry, looked up): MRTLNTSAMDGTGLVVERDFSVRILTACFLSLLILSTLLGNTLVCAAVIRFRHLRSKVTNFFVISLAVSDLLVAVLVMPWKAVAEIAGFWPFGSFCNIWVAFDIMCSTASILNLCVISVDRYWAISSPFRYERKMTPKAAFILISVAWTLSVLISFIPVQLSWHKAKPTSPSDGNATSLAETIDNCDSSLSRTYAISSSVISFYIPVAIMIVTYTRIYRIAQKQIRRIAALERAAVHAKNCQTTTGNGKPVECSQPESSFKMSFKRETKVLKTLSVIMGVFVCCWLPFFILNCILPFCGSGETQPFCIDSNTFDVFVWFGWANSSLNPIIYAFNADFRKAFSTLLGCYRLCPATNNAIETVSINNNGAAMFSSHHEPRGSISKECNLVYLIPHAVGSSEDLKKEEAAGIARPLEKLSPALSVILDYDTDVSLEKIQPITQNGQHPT
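After overnight tetracycline induction at 30 C, force-coupled D1 HEK293 cells took up a no-wash calcium dye at room temperature. Compounds were added and monitored 180 s, and the response to EC80 dopamine was then recorded.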
D1 agonist: human D1 receptor agonism; P21728; HEK293 T-REx D1 cells, calcium flux, agonist mode; activation, % at 2 µM; 360,000 compounds, 1% hits; AID 504660; in the data active = activation above about 30%
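Agonism was scored from calcium flux recorded over 180 s (1 read/s) after pintool compound addition, following a 10-cycle baseline. Cells were inducible force-coupled HEK293 TREx D1, plated overnight at 30 C and loaded with no-wash calcium dye.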
D1 potentiator: enhances dopamine response at the human D1 receptor; HEK293 TREx D1 cells, calcium flux, dopamine EC20 potentiation; 360,000 compounds, 0.036% hits; potentiation, % at 10 µM; P21728; in the data active = potentiation above about 30%
Numbers stand for hits; ! = a repeat was not active.

How did C(=N\Nc1nc(N2CCCCCC2)nc(N2CCCCCC2)n1)/c1ccccc1 do in these assays?
D3 ag: inactive; D3 antag: inactive; D1 antag: inactive; D1 agonist: inactive; D1 potentiator: inactive

How did CCN(CC)CCCn1c2c(c(SCC(=O)Nc3cc(C)cc(C)c3)nc1=O)CCC2 do in these assays?
D3 ag: inactive; D3 antag: inactive

How did Cc1cccc(N2CCN(Cc3nnc(-c4ccccc4C)o3)CC2C)c1 (centres undefined) do in these assays?
D3 ag: inactive; D1 antag: inactive; D1 agonist: inactive; D1 potentiator: inactive

What do the screens show for `CC(=O)Nc1ccc(NC(=O)C(Cc2ccccc2)NS(=O)(=O)c2ccc3c(c2)oc(=O)n3C)cc1` (centres undefined)?
D3 ag: inactive; D1 antag: inactive; D1 agonist: inactive; D1 potentiator: inactive

What do the screens show for `CCc1nn(CC(=O)NC(C)CC)c(=O)c2cc3occc3n12` (centres undefined)?
D3 ag: inactive; D1 antag: inactive; D1 agonist: inactive; D1 potentiator: inactive

Results for O=S(=O)(c1cccc(NC(=S)N2CCN(c3ccc(F)cc3)CC2)c1)C(F)F ?
D3 ag: inactive; D3 antag: inactive; D1 antag: -35; D1 agonist: inactive; D1 potentiator: inactive

Results for CC1(C)SCC(C(=O)O)NC1=O (centres undefined) ?
D3 ag: inactive; D3 antag: inactive; D1 antag: -33.5; D1 agonist: inactive; D1 potentiator: inactive

What do the screens show for `CC(C)(C)c1ccc(-c2nc(SCC(=O)Nc3ccc(Cl)cc3)[nH]c(=O)c2C#N)cc1`?
D3 ag: inactive; D1 antag: inactive; D1 agonist: 131.7; D1 potentiator: inactive

What do the screens show for `CCN(CC)C(=O)Cn1ncc2c([nH]c3ccc(C)cc32)c1=O`?
D3 ag: inactive; D1 antag: inactive; D1 agonist: inactive; D1 potentiator: inactive

What do the screens show for `COc1ccc(NC(=O)C2CCCO2)c(OC)c1` (centres undefined)?
D3 ag: inactive; D3 antag: inactive; D1 antag: inactive; D1 agonist: inactive; D1 potentiator: inactive

How did COc1ccc(CCNC(=O)C(=O)NCC(c2ccc3c(c2)OCO3)N2CCOCC2)cc1 (centres undefined) do in these assays?
D3 ag: inactive; D1 antag: inactive; D1 agonist: inactive; D1 potentiator: inactive

What do the screens show for `CCc1nnc(NS(=O)(=O)c2ccc(NC(=S)NC(=O)c3ccccc3)cc2)s1`?
D3 ag: inactive; D3 antag: inactive; D1 antag: inactive; D1 agonist: inactive; D1 potentiator: inactive

How did CC(C)c1ccc(N(CC(=O)NCCSCc2ccco2)S(C)(=O)=O)cc1 do in these assays?
D3 ag: inactive; D3 antag: inactive; D1 antag: -61; D1 agonist: inactive; D1 potentiator: inactive

Results for N#Cc1cnn2ccc(-c3ccc4c(c3)CCC4)nc12 ?
D3 ag: inactive; D3 antag: inactive; D1 antag: -30.7; D1 agonist: inactive; D1 potentiator: inactive

What do the screens show for `CCCN1C(=O)/C(=C/c2c(NCCCOC(C)C)nc3c(C)cccn3c2=O)SC1=S`?
D3 ag: inactive; D3 antag: inactive; D1 antag: inactive; D1 agonist: 43.9; D1 potentiator: inactive

Results for CN(C)c1ccc(/C=C/c2ccc3ccccc3n2)cc1 ?
D3 ag: inactive; D3 antag: inactive; D1 antag: inactive; D1 agonist: 138.7; D1 potentiator: inactive

Results for COc1cccc(-c2c(C(=O)N/N=C(\C)c3cccnc3)nnn2-c2nonc2N)c1 ?
D3 ag: inactive; D3 antag: inactive; D1 antag: inactive; D1 agonist: inactive; D1 potentiator: inactive

Results for Cc1ccc(S(=O)(=O)Nc2ccc(N(C)C)cc2)cc1 ?
D3 ag: inactive; D3 antag: inactive; D1 antag: inactive; D1 agonist: inactive; D1 potentiator: inactive

How did CC(Nc1ncnc2c1cnn2-c1cccc(Cl)c1)c1ccccc1 (centres undefined) do in these assays?
D3 ag: inactive; D1 antag: inactive; D1 agonist: inactive; D1 potentiator: inactive

How did Cc1nc2c(C(=O)NCc3ccccc3Cl)c[nH]n2c(=O)c1Cc1cccc(Cl)c1 do in these assays?
D3 ag: inactive; D1 antag: inactive; D1 agonist: inactive; D1 potentiator: inactive

How did CCOC(=O)c1c(-c2cccs2)csc1NC(=O)CCCC(=O)O do in these assays?
D3 ag: 44.4; D3 antag: inactive; D1 antag: inactive; D1 agonist: inactive; D1 potentiator: inactive

Results for COc1ccccc1N1CCN(c2ncnc3c2cnn3-c2cc(Cl)ccc2C)CC1 ?
D3 ag: inactive; D1 antag: inactive; D1 agonist: inactive; D1 potentiator: inactive

How did Cc1ccc(Cl)cc1N1CCN(C(c2ccc(F)cc2)c2nnc(-c3ccccc3)o2)CC1 (centres undefined) do in these assays?
D3 ag: inactive; D1 antag: inactive; D1 agonist: inactive; D1 potentiator: inactive

What do the screens show for `Cc1ccc(C(=O)N2CCCCC2CCN2CCCCC2)cc1` (centres undefined)?
D3 ag: inactive; D1 antag: inactive; D1 agonist: inactive; D1 potentiator: inactive

How did COc1ccc(N=Nc2ccc(O)c3ncccc23)cc1 do in these assays?
D3 ag: inactive; D3 antag: -76; D1 antag: inactive; D1 agonist: inactive; D1 potentiator: inactive

What do the screens show for `CCN(CCC(=O)Nc1ccc(Br)c(C)c1)Cc1ccccc1`?
D3 ag: inactive; D3 antag: -82; D1 antag: inactive; D1 agonist: inactive; D1 potentiator: inactive

How did COc1ccc(CN2CCNC(=O)C2CC(=O)NC2CCCCCC2)c(F)c1 (centres undefined) do in these assays?
D3 ag: inactive; D3 antag: -69.2; D1 antag: inactive; D1 agonist: inactive; D1 potentiator: inactive

Results for CC(=O)OC1C(OC(C)=O)C2C(C)CC3OC(=O)C(C)C3CC2(C)C1OC(C)=O (centres undefined) ?
D3 ag: inactive; D3 antag: inactive

Results for COc1cc(CNC(C)(C)CO)cc(Br)c1OCc1ccc(Cl)cc1 ?
D3 ag: inactive; D3 antag: inactive; D1 antag: inactive; D1 agonist: 34; D1 potentiator: inactive

How did COc1ccc(/C=N/NC(=O)CN(Cc2ccccc2)S(=O)(=O)c2ccc3c(c2)OCCO3)cc1 do in these assays?
D3 ag: inactive; D3 antag: inactive; D1 antag: inactive; D1 agonist: inactive; D1 potentiator: inactive

How did CCOC(=O)Cn1cc(/C=C(/C#N)C(=O)NC(C)C)c2ccccc21 do in these assays?
D3 ag: inactive; D3 antag: inactive; D1 antag: -33; D1 agonist: inactive; D1 potentiator: inactive

Results for O=C(Cc1ccc(Cl)cc1)Nc1ccc(S(=O)(=O)N2CCOCC2)cc1 ?
D3 ag: inactive; D3 antag: inactive; D1 antag: inactive; D1 agonist: 34.0; D1 potentiator: inactive

Results for CCCCN(CC)C(=O)C1CCC(CNS(=O)(=O)c2cccc3nsnc23)CC1 (centres undefined) ?
D3 ag: inactive; D3 antag: inactive; D1 antag: -31!; D1 agonist: inactive; D1 potentiator: inactive

How did O=C1c2ccccc2C(=O)N1Cc1ccco1 do in these assays?
D3 ag: inactive; D3 antag: inactive; D1 antag: inactive; D1 agonist: inactive; D1 potentiator: inactive

Results for COc1ccc(N2CCN(CCCNC(=O)c3cc4sccc4n3C)CC2)cc1 ?
D3 ag: inactive; D3 antag: -57; D1 antag: inactive; D1 agonist: inactive; D1 potentiator: inactive
